Measured values as given in PubChem BioAssay (NCI).
The panel holds about 83,000 compounds, 20% with a hit somewhere; the sample as a whole holds those more often.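 The endpoint reported here, percent growth, reads 100 for growth as untreated, 0 for no net growth and -100 for all cells dead.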 Calls of active or inactive are those of the source. The calls were made as follows: active = growth percent below 10; inactive = the rest.

Assays:
Experiment in all cases: NCI-60 one-dose screen, 48 h (100 = growth as untreated, 0 = no growth, -100 = all killed)
RPMI-8226 leukemia = details: 10 µM unless noted
OVCAR-8 ovarian = details: 10 µM unless noted
OVCAR-5 ovarian = details: 10 µM unless noted
OVCAR-4 ovarian = details: 10 µM unless noted
SK-OV-3 ovarian = details: 10 µM unless noted
IGROV1 ovarian = details: 10 µM unless noted
OVCAR-3 ovarian = details: 10 µM unless noted
HS 578T breast = details: 10 µM unless noted
NCI/ADR-RES ovarian = details: 10 µM unless noted
T-47D breast = details: 10 µM unless noted
BT-549 breast = details: 10 µM unless noted
SW-620 colon = details: 10 µM unless noted
MCF7 breast = details: 10 µM
HCT-116 colon = details: 10 µM unless noted
HCC-2998 colon = details: 10 µM unless noted
KM12 colon = details: 10 µM unless noted
MDA-MB-435 melanoma = details: 10 µM unless noted

Measured: growth

CC(=O)SC1CC(=O)C=C2CCC3C4CCC(=O)OC4(C)CCC3C21C (stereo unspecified)
inactive: RPMI-8226 leukemia 103% | OVCAR-8 ovarian 98.9% | OVCAR-5 ovarian 99.7% | OVCAR-4 ovarian 122% | SK-OV-3 ovarian 113% | IGROV1 ovarian 147% | OVCAR-3 ovarian 106% | HS 578T breast 114% | NCI/ADR-RES ovarian 110% | T-47D breast 122% | BT-549 breast 92.4% | SW-620 colon 103% | MCF7 breast 97% | HCT-116 colon 102% | HCC-2998 colon 99.3% | KM12 colon 104%

CCOC(=O)C1=C(C)c2ccc(OC)c(OC)c2C1
inactive: RPMI-8226 leukemia 85.3% | OVCAR-8 ovarian 95.7% | OVCAR-5 ovarian 102% | OVCAR-4 ovarian 84.7% | SK-OV-3 ovarian 103% | IGROV1 ovarian 104% | OVCAR-3 ovarian 117% | HS 578T breast 120% | NCI/ADR-RES ovarian 101% | T-47D breast 78% | BT-549 breast 108% | MDA-MB-435 melanoma 112% | SW-620 colon 104% | HCT-116 colon 102% | HCC-2998 colon 91.2% | KM12 colon 101%

COc1cc(C2C3=C(COC3=O)N(CCO)c3cc4c(cc32)OCCO4)cc(OC)c1O (stereo unspecified)
inactive: RPMI-8226 leukemia 32.4% | OVCAR-8 ovarian 27.4% | OVCAR-5 ovarian 87.4% | OVCAR-4 ovarian 40.3% | SK-OV-3 ovarian 24.5% | IGROV1 ovarian 27.1% | HS 578T breast 21.9% | NCI/ADR-RES ovarian 82.9% | T-47D breast 33.4% | SW-620 colon 17.2% | HCT-116 colon 12.8%
active: OVCAR-3 ovarian -31% | BT-549 breast -3.23% | MDA-MB-435 melanoma -35.1% | HCC-2998 colon -10.7% | KM12 colon -15.3%

COc1ccc(/C=C2\SC(=Nc3ccccc3)NC2=O)cc1
active: RPMI-8226 leukemia -50.9% | OVCAR-8 ovarian -81.2% | OVCAR-5 ovarian -77.8% | OVCAR-4 ovarian -49.4% | SK-OV-3 ovarian -54.1% | IGROV1 ovarian -78.2% | OVCAR-3 ovarian -69.4% | HS 578T breast -47.5% | NCI/ADR-RES ovarian -8.71% | T-47D breast -72.8% | BT-549 breast -72.2% | SW-620 colon -74.2% | MCF7 breast -85% | HCT-116 colon -82.2% | HCC-2998 colon -87.5% | KM12 colon -89.6%

CC[C@]1(O)C[C@@H]2CN(CCc3c([nH]c4ccccc34)[C@@](C(=O)OC)(c3cc4c(cc3OC)N(C)[C@H]3[C@@](O)(C(=O)OC)[C@H](OC(=O)CCCBr)[C@]5(CC)C=CCN6CC[C@]43[C@@H]65)C2)C1
active: RPMI-8226 leukemia 6.27% | OVCAR-3 ovarian -1.93% | HS 578T breast 8.92% | MDA-MB-435 melanoma -36% | HCT-116 colon 5.16% | HCC-2998 colon 9.27%
inactive: OVCAR-8 ovarian 19.4% | OVCAR-5 ovarian 24.9% | OVCAR-4 ovarian 35.3% | SK-OV-3 ovarian 30.8% | IGROV1 ovarian 11.2% | NCI/ADR-RES ovarian 13.8% | T-47D breast 74.2% | SW-620 colon 22.4% | MCF7 breast 12.9%

COc1nc2c(c(=O)n1C)N=C1c3ccccc3C(=O)C1C(c1ccccc1)N2 (stereo unspecified)
inactive: RPMI-8226 leukemia 92% | OVCAR-8 ovarian 100% | OVCAR-5 ovarian 97.1% | OVCAR-4 ovarian 92.8% | SK-OV-3 ovarian 91.4% | IGROV1 ovarian 110% | OVCAR-3 ovarian 74.9% | HS 578T breast 105% | NCI/ADR-RES ovarian 73.3% | T-47D breast 85.2% | BT-549 breast 81.1% | SW-620 colon 88.4% | MCF7 breast 88.2% | HCT-116 colon 89.9% | HCC-2998 colon 106% | KM12 colon 79.3%

CCCCCCc1cc2cc(-c3nc4ccccc4[nH]3)c(=Nc3ccccc3C)oc2cc1O
active: RPMI-8226 leukemia -20.2% | HCC-2998 colon -78.2%
inactive: OVCAR-8 ovarian 55.8% | OVCAR-5 ovarian 57.7% | OVCAR-4 ovarian 39.4% | SK-OV-3 ovarian 67% | IGROV1 ovarian 39.5% | OVCAR-3 ovarian 41.9% | HS 578T breast 68.8% | NCI/ADR-RES ovarian 49.9% | T-47D breast 29% | BT-549 breast 77.3% | SW-620 colon 29.6% | MCF7 breast 17.5% | HCT-116 colon 19.2%

C1CCN(c2nc(N3CCCCC3)nc(N3CCOCC3)n2)CC1
inactive: RPMI-8226 leukemia 100% | OVCAR-8 ovarian 96.4% | OVCAR-5 ovarian 122% | OVCAR-4 ovarian 96% | SK-OV-3 ovarian 99.6% | IGROV1 ovarian 104% | OVCAR-3 ovarian 118% | HS 578T breast 112% | NCI/ADR-RES ovarian 103% | T-47D breast 86.2% | BT-549 breast 109% | MDA-MB-435 melanoma 101% | SW-620 colon 103% | HCT-116 colon 105% | HCC-2998 colon 90.7% | KM12 colon 106%

O=C(c1ccccc1)N(CCc1ccc(Cl)cc1)C(=S)N(C(=O)c1ccccc1)c1ccccc1
active: RPMI-8226 leukemia -27%
inactive: OVCAR-8 ovarian 106% | OVCAR-5 ovarian 106% | OVCAR-4 ovarian 96.6% | SK-OV-3 ovarian 120% | IGROV1 ovarian 116% | OVCAR-3 ovarian 104% | HS 578T breast 108% | NCI/ADR-RES ovarian 109% | T-47D breast 61.7% | MDA-MB-435 melanoma 96.8% | SW-620 colon 80.3% | MCF7 breast 35.7% | HCT-116 colon 69.6% | HCC-2998 colon 105%

Clc1ccc(Nc2scc3[n+]2CCC3)cc1
inactive: RPMI-8226 leukemia 98.5% | OVCAR-8 ovarian 103% | OVCAR-5 ovarian 96.5% | OVCAR-4 ovarian 88.9% | SK-OV-3 ovarian 97.7% | IGROV1 ovarian 104% | OVCAR-3 ovarian 101% | HS 578T breast 100% | NCI/ADR-RES ovarian 96.8% | T-47D breast 89.7% | BT-549 breast 99.2% | MDA-MB-435 melanoma 97.7% | SW-620 colon 96.9% | MCF7 breast 89.6% | HCT-116 colon 96.2% | KM12 colon 97.8%

COc1cc(C2C3=C(COC3=O)N(CCO)c3cc4c(cc32)CCC4)cc(OC)c1O (stereo unspecified)
active: OVCAR-3 ovarian -35.5% | BT-549 breast -7.32% | MDA-MB-435 melanoma -26.8% | HCT-116 colon 8.94% | HCC-2998 colon -22.4% | KM12 colon -20.6%
inactive: RPMI-8226 leukemia 32.2% | OVCAR-8 ovarian 22.6% | OVCAR-5 ovarian 56.6% | OVCAR-4 ovarian 38.2% | SK-OV-3 ovarian 37.7% | IGROV1 ovarian 17.5% | HS 578T breast 32% | NCI/ADR-RES ovarian 52.8% | T-47D breast 46.4% | SW-620 colon 12.1%

O=C(/C=C/c1cccc(Cl)c1)OCc1ccc2cc1OCC#C/C=C\C#CCO2
inactive: RPMI-8226 leukemia 83.8% | OVCAR-8 ovarian 98.2% | OVCAR-5 ovarian 108% | OVCAR-4 ovarian 95.6% | SK-OV-3 ovarian 105% | IGROV1 ovarian 92.2% | OVCAR-3 ovarian 116% | HS 578T breast 101% | NCI/ADR-RES ovarian 96.8% | T-47D breast 84.8% | BT-549 breast 102% | MDA-MB-435 melanoma 106% | SW-620 colon 108% | HCT-116 colon 89% | HCC-2998 colon 107% | KM12 colon 104%

COc1ccc(-n2c(C(O)c3ccccc3)n[nH]c2=S)cc1 (stereo unspecified)
inactive: RPMI-8226 leukemia 93.3% | OVCAR-8 ovarian 103% | OVCAR-5 ovarian 93.4% | OVCAR-4 ovarian 102% | SK-OV-3 ovarian 101% | IGROV1 ovarian 99.1% | OVCAR-3 ovarian 95.8% | HS 578T breast 111% | NCI/ADR-RES ovarian 103% | T-47D breast 97.7% | BT-549 breast 110% | SW-620 colon 105% | MCF7 breast 93.7% | HCT-116 colon 96.3% | HCC-2998 colon 106% | KM12 colon 101%

COc1ccccc1N1C(=N)S/C(=C\c2ccc(OCc3ccccc3F)cc2)C1=O
inactive: RPMI-8226 leukemia 70.1% | OVCAR-8 ovarian 55.3% | OVCAR-5 ovarian 101% | OVCAR-4 ovarian 87% | SK-OV-3 ovarian 102% | IGROV1 ovarian 73.5% | OVCAR-3 ovarian 86.7% | HS 578T breast 86.7% | NCI/ADR-RES ovarian 71.3% | T-47D breast 66.8% | BT-549 breast 97.4% | MDA-MB-435 melanoma 90.4% | SW-620 colon 88.1% | MCF7 breast 33% | HCT-116 colon 67.8% | KM12 colon 71.2%

COc1ccc(/C=C/C(=O)c2ccc3cc(OC)c(OC)cc3c2)cc1OC
inactive: OVCAR-8 ovarian 11.4% | OVCAR-5 ovarian 29.6% | OVCAR-4 ovarian 25.5% | SK-OV-3 ovarian 63.3% | IGROV1 ovarian 53.8% | OVCAR-3 ovarian 15.5% | HS 578T breast 77.2% | NCI/ADR-RES ovarian 11.5% | T-47D breast 47.5% | BT-549 breast 33.9% | SW-620 colon 11.1% | MCF7 breast 25.9% | HCT-116 colon 16.9% | KM12 colon 21.5%
active: RPMI-8226 leukemia 4.57% | MDA-MB-435 melanoma 7.45%

Nc1ccc(-n2c(=O)oc3ccc(Cl)cc3c2=O)c(Cl)c1
active: RPMI-8226 leukemia -27.3% | OVCAR-8 ovarian -1.7% | SK-OV-3 ovarian 5.68% | OVCAR-3 ovarian 5.11% | HS 578T breast -4.07% | NCI/ADR-RES ovarian -1.91% | T-47D breast -8.23% | MDA-MB-435 melanoma -5.78% | SW-620 colon 5.14% | MCF7 breast 4.1% | HCT-116 colon -4.7% | KM12 colon -33.7%
inactive: OVCAR-5 ovarian 25.6% | OVCAR-4 ovarian 18.2% | IGROV1 ovarian 11.7% | HCC-2998 colon 10.2%

NC1(N2SC(S)=C3CCCC=C32)CCCCC1
inactive: RPMI-8226 leukemia 95.8% | OVCAR-8 ovarian 107% | OVCAR-5 ovarian 104% | OVCAR-4 ovarian 107% | SK-OV-3 ovarian 100% | IGROV1 ovarian 93.6% | OVCAR-3 ovarian 107% | HS 578T breast 103% | NCI/ADR-RES ovarian 104% | T-47D breast 84.5% | BT-549 breast 118% | MDA-MB-435 melanoma 107% | SW-620 colon 99.3% | MCF7 breast 95.4% | HCT-116 colon 98.4% | KM12 colon 102%

CCCCCCCCCCOC(=O)c1ccccc1C(=O)OCCCC
inactive: RPMI-8226 leukemia 101% | OVCAR-8 ovarian 109% | OVCAR-5 ovarian 103% | OVCAR-4 ovarian 115% | SK-OV-3 ovarian 114% | IGROV1 ovarian 118% | OVCAR-3 ovarian 106% | HS 578T breast 118% | NCI/ADR-RES ovarian 107% | T-47D breast 106% | BT-549 breast 114% | SW-620 colon 102% | MCF7 breast 102% | HCT-116 colon 84.9% | HCC-2998 colon 108% | KM12 colon 105%

COc1cc(OC)cc(N2C(=O)N(Cc3ccc(C(C)(C)C)cc3)c3ccccc3S2(=O)=O)c1
inactive: RPMI-8226 leukemia 34.6% | OVCAR-8 ovarian 96% | OVCAR-5 ovarian 86.2% | OVCAR-4 ovarian 81.8% | SK-OV-3 ovarian 93.4% | IGROV1 ovarian 86.4% | OVCAR-3 ovarian 92.2% | HS 578T breast 90.9% | NCI/ADR-RES ovarian 73.2% | T-47D breast 81.1% | BT-549 breast 99.6% | SW-620 colon 82.2% | MCF7 breast 90.7% | HCT-116 colon 76.2% | KM12 colon 82.6%
active: HCC-2998 colon -46%
